{"source": "paper PMC7862700", "about": "“An all-to-all approach to the identification of sequence-specific readers for epigenetic DNA modifications on cytosine”", "test_in_all_cases": "DAPPL (digital affinity profiling via proximity ligation, sequencing); 10 mM Tris-HCl pH 7.5, 50 mM NaCl, 1 mM DTT, 4% glycerol, room temperature, 30 min; GST-TFs on glutathione beads, 16-mer random dsDNA library, 0.1% formaldehyde crosslink after washing; high values mean tight binding", "settings_in_all_cases": "protein: recombinant; tags: N-terminal GST; dsDNA, one strand shown", "key": {"[1]": {"molecular_target": "ELF4 (Homo sapiens, UniProt Q99607 1-663)", "sequence (Q99607 whole entry, the tested form may be a part)": "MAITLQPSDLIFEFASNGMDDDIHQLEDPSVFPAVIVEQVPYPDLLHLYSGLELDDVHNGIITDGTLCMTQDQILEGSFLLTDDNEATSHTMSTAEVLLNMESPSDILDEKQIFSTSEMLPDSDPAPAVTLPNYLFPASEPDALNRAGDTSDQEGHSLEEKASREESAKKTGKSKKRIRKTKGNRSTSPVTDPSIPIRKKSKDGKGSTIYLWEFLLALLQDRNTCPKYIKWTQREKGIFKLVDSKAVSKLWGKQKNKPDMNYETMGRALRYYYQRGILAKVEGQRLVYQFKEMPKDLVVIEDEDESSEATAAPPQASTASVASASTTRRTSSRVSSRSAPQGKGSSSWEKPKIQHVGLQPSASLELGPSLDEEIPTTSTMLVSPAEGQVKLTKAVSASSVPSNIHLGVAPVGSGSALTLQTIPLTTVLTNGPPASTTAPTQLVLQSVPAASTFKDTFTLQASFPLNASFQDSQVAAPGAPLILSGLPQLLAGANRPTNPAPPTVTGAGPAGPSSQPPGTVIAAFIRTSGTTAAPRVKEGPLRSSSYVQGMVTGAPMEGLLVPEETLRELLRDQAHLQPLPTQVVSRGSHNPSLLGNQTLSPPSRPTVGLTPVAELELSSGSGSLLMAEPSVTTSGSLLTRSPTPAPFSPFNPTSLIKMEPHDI", "in_short": "(§1)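 Pools were built from human transcription factors expressed in yeast as GST fusions, captured on glutathione beads and DNA-barcoded, along with a tag-only sample. Incubation with 200 nmole of a 16-mer random double-stranded DNA library lasted 30 min at room temperature in Tris/NaCl/DTT/glycerol buffer, and was followed by washing, 0.1% formaldehyde crosslinking, proximity ligation, PCR amplification and Illumina NextSeq500 sequencing. Binding signal is the quotient of each hexamer's read frequency for a factor and its frequency for the tag-only sample.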"}, "[2]": {"molecular_target": "T1, ETV2 (Homo sapiens, UniProt O00321 1-342)", "T1 sequence": "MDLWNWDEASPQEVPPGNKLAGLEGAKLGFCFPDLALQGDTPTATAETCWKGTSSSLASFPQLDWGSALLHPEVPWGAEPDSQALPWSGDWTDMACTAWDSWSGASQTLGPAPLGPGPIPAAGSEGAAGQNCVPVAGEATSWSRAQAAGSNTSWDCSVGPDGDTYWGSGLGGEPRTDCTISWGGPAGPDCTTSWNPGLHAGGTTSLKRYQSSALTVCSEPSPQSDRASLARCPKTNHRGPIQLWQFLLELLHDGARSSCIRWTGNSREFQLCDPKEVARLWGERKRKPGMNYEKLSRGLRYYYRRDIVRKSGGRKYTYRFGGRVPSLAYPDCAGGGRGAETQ", "in_short": "as §1"}, "[3]": {"molecular_target": "T2, ELF3 (Homo sapiens, UniProt P78545 1-371)", "T2 sequence": "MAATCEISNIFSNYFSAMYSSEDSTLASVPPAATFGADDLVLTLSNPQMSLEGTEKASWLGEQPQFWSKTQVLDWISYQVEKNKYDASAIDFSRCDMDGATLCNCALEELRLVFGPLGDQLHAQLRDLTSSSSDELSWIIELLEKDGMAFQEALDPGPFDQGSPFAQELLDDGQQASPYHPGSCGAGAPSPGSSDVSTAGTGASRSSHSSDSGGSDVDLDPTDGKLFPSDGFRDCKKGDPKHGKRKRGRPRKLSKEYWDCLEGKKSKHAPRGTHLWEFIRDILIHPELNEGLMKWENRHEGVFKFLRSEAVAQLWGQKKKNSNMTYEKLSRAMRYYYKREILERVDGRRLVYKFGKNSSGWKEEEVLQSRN", "in_short": "as §1"}, "[4]": {"molecular_target": "ETV1 (Homo sapiens, UniProt P50549 1-477)", "sequence (P50549 whole entry)": "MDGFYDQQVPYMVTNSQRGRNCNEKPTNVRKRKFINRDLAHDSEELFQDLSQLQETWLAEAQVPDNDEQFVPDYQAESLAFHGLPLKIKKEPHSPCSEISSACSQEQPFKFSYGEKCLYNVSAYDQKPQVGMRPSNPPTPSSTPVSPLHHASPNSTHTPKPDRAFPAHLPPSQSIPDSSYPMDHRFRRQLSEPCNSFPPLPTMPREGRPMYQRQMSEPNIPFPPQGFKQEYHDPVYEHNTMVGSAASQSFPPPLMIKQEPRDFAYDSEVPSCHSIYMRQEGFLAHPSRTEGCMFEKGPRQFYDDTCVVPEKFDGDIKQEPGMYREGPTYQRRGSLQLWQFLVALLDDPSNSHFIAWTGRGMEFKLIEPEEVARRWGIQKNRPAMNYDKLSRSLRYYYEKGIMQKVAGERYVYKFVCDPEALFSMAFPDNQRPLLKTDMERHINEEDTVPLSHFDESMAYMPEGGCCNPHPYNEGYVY", "in_short": "as §1"}, "[5]": {"molecular_target": "T3, ERF (Homo sapiens, UniProt P50548 1-548)", "T3 sequence": "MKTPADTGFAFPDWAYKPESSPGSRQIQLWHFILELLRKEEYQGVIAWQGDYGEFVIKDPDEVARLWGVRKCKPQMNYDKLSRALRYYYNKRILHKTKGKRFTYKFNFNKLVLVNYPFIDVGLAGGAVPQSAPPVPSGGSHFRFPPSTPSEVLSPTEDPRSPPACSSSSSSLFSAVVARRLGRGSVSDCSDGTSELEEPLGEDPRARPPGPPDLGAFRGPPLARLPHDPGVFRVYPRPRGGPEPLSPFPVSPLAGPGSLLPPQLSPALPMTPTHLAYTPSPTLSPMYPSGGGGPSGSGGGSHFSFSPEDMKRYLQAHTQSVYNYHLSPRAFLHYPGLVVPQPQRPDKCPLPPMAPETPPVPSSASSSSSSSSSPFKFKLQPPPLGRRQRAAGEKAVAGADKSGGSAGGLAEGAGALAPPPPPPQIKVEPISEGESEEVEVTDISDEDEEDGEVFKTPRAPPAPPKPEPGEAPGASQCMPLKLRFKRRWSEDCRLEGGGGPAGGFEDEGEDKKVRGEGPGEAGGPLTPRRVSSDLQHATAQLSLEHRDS", "in_short": "as §1"}, "[6]": {"molecular_target": "T4, ETV3L (Homo sapiens, UniProt Q6ZN32 1-361)", "T4 sequence": "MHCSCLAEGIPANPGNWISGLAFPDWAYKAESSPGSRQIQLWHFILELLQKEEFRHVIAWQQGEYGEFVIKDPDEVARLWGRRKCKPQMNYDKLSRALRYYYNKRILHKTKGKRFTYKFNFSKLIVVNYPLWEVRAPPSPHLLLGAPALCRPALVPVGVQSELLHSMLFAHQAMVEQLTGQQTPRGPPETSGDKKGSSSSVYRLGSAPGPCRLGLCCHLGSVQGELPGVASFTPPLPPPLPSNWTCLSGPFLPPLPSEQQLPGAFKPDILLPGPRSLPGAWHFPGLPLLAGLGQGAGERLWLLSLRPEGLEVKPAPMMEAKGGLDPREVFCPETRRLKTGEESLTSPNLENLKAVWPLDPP", "in_short": "as §1"}, "[7]": {"molecular_target": "T5, ETS2 (Homo sapiens, UniProt P15036 1-469)", "T5 sequence": "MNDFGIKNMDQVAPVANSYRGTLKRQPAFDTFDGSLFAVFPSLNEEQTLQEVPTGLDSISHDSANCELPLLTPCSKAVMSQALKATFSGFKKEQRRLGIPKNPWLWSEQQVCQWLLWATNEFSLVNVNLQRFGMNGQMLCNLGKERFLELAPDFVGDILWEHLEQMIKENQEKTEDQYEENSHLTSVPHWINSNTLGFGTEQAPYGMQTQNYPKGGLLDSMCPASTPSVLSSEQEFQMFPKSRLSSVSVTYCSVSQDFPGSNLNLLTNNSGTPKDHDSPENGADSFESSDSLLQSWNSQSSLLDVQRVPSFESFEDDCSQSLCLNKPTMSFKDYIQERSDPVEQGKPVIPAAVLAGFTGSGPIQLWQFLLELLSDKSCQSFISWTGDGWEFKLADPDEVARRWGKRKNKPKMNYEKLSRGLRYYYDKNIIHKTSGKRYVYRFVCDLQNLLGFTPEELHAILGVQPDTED", "in_short": "as §1"}, "[8]": {"molecular_target": "T6, ETV7 (Homo sapiens, UniProt Q9Y603 1-341)", "T6 sequence": "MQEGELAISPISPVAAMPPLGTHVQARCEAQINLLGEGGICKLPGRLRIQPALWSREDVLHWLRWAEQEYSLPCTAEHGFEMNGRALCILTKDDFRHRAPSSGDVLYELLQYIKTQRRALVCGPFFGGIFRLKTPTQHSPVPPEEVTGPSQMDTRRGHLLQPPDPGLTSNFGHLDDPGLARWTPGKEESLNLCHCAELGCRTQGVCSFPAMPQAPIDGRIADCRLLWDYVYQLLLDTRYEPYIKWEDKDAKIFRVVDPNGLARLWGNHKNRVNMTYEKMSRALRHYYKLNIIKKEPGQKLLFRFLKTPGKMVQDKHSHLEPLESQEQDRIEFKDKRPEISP", "in_short": "as §1"}, "[9]": {"molecular_target": "T7, ETV3 (Homo sapiens, UniProt P41162-2 1-143)", "T7 sequence": "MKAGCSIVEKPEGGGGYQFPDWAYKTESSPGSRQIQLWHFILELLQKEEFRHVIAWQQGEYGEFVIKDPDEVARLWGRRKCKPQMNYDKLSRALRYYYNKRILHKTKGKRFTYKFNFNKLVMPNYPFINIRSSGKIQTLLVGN", "in_short": "as §1"}, "[10]": {"molecular_target": "ETV6 (Homo sapiens, UniProt P41212 1-452)", "sequence (P41212 whole entry)": "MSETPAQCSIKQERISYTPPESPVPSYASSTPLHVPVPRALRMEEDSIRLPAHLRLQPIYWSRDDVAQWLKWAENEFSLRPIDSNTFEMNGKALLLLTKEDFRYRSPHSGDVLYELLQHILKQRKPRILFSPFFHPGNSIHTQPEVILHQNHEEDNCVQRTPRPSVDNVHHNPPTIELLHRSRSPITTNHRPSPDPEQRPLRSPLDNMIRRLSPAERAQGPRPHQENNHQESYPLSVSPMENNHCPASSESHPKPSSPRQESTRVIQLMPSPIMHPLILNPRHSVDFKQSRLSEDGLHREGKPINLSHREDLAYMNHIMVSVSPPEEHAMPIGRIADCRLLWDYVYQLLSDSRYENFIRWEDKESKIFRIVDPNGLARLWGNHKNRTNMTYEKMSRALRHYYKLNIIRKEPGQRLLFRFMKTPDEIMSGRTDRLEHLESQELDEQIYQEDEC", "in_short": "as §1"}}}
{"sequence": "ACCGCA", "values": [{"measurement": "binding signal", "setting": "[1]", "value": "1.15 fold enrichment (6-mer frequency, TF over GST control)"}, {"measurement": "binding signal", "setting": "[2]", "value": "1.3 fold enrichment (6-mer frequency, TF over GST control)"}, {"measurement": "binding signal", "setting": "[3]", "value": "1.29 fold enrichment (6-mer frequency, TF over GST control)"}, {"measurement": "binding signal", "setting": "[4]", "value": "1.17 fold enrichment (6-mer frequency, TF over GST control)"}, {"measurement": "binding signal", "setting": "[5]", "value": "1.11 fold enrichment (6-mer frequency, TF over GST control)"}, {"measurement": "binding signal", "setting": "[6]", "value": "1.12 fold enrichment (6-mer frequency, TF over GST control)"}, {"measurement": "binding signal", "setting": "[7]", "value": "1.18 fold enrichment (6-mer frequency, TF over GST control)"}, {"measurement": "binding signal", "setting": "[8]", "value": "1.12 fold enrichment (6-mer frequency, TF over GST control)"}, {"measurement": "binding signal", "setting": "[9]", "value": "1.09 fold enrichment (6-mer frequency, TF over GST control)"}, {"measurement": "binding signal", "setting": "[10]", "value": "1.15 fold enrichment (6-mer frequency, TF over GST control)"}]}
